# Target: Phosphorylase b kinase gamma catalytic chain, skeletal muscle/heart isoform (Homo sapiens) (UniProt Q16816)
# Conditions: at 0.1 µM
# Sequence of Phosphorylase b kinase gamma catalytic chain, skeletal muscle/heart isoform (Homo sapiens) (Q16816 whole entry, looked up, canonical isoform): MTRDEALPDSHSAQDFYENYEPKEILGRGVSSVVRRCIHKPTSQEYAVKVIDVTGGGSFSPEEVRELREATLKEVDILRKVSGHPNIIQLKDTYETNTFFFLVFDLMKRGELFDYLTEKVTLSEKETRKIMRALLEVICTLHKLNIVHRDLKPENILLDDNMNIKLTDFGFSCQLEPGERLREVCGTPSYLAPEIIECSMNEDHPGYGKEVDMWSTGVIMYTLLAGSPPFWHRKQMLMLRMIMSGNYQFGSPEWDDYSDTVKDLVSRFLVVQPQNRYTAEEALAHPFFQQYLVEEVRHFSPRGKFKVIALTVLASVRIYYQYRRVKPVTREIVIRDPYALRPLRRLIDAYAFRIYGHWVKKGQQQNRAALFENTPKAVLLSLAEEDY
row,SMILES,inhibition [%]
1,COc1cc(C=NNc2ncnc3c2cnn3Cc2ccccc2)ccc1O,-1.3
2,CCn1c(-c2nonc2N)nc2c(C#CCN)ncc(OCCCN)c21,3.15
3,CCn1c(-c2nonc2N)nc2c(C#CC(C)(C)O)nc(O[C@@H](CN)c3ccccc3)cc21,1.61
4,NS(=O)(=O)c1ccc(N/C=C2\C(=O)Nc3ccc4ncsc4c32)cc1,15.2
5,NC(=O)c1sc(-n2cnc3cc(C(F)(F)F)ccc32)cc1OCc1ccccc1Br,0.3
6,Cc1cc(-c2ccco2)cc(C)c1/C=C/c1cncc(-c2nn[nH]n2)c1,3.4
7,Nc1nonc1-c1nc2cnccc2n1C1CCCCC1,-3.58
8,COc1cccc(-n2ncc3c(N/N=C/c4ccncc4)ncnc32)c1,5.39
9,COc1cc2c(cc1Nc1nc(Nc3ccsc3C(N)=O)c3cc[nH]c3n1)N(C(=O)CN(C)C)CCC2,8.54
10,CCn1c(-c2nonc2N)nc2c(C#CC(C)(C)O)ncc(OC[C@@H]3CCCN3)c21,1.02
11,CCn1c(-c2nonc2N)nc2c(C#CC(C)(C)O)ncc(OCC3CCNCC3)c21,2.88
12,COc1cccc(COc2cc(-n3cnc4ccccc43)sc2C(N)=O)c1,2.26
13,Fc1ccc(-c2ncn(C3CCNCC3)c2-c2ccnc(Oc3ccccc3)n2)cc1,3.99
14,NS(=O)(=O)c1ccc(-c2ccc3c(NC(=O)C4CC4)n[nH]c3c2)cc1,-3.09

# Target: Phosphorylase b kinase gamma catalytic chain, skeletal muscle/heart isoform (Homo sapiens) (UniProt Q16816)
# Conditions: at 1 µM
row,SMILES,inhibition [%]
1,COc1cc(C=NNc2ncnc3c2cnn3Cc2ccccc2)ccc1O,2.64
2,CCn1c(-c2nonc2N)nc2c(C#CCN)ncc(OCCCN)c21,5.73
3,CCn1c(-c2nonc2N)nc2c(C#CC(C)(C)O)nc(O[C@@H](CN)c3ccccc3)cc21,12.3
4,NS(=O)(=O)c1ccc(N/C=C2\C(=O)Nc3ccc4ncsc4c32)cc1,47.6
5,NC(=O)c1sc(-n2cnc3cc(C(F)(F)F)ccc32)cc1OCc1ccccc1Br,5.87
6,Cc1cc(-c2ccco2)cc(C)c1/C=C/c1cncc(-c2nn[nH]n2)c1,4.41
7,Nc1nonc1-c1nc2cnccc2n1C1CCCCC1,8.25
8,COc1cccc(-n2ncc3c(N/N=C/c4ccncc4)ncnc32)c1,17.6
9,COc1cc2c(cc1Nc1nc(Nc3ccsc3C(N)=O)c3cc[nH]c3n1)N(C(=O)CN(C)C)CCC2,41.3
10,CCn1c(-c2nonc2N)nc2c(C#CC(C)(C)O)ncc(OC[C@@H]3CCCN3)c21,2.21
11,CCn1c(-c2nonc2N)nc2c(C#CC(C)(C)O)ncc(OCC3CCNCC3)c21,9.61
12,COc1cccc(COc2cc(-n3cnc4ccccc43)sc2C(N)=O)c1,3.47
13,Fc1ccc(-c2ncn(C3CCNCC3)c2-c2ccnc(Oc3ccccc3)n2)cc1,2.25
14,NS(=O)(=O)c1ccc(-c2ccc3c(NC(=O)C4CC4)n[nH]c3c2)cc1,3.54

# — ChEMBL document CHEMBL1961873, “Compounds: GSK PKIS; Assays: Nanosyn kinase panel” (2012)
